The panel holds about 83,000 compounds, 20% with a hit somewhere; the sample as a whole holds those more often.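 Cells were grown in 96-well plates and exposed to the test compound at a single concentration for 48 hours; results are reported as percent growth, with values below 10 considered active.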 Unmarked numbers belong to inactive results. The source made the active and inactive calls.
Tested on: HL-60(TB) leukemia
Assay: NCI-60 one-dose screen, 48 h (100 = growth as untreated, 0 = no growth, -100 = all killed)
Details: 10 µM unless noted

Compound	growth
C=CCCCCCCCCC(=O)OC(C)C	117%
O=c1oc2cc(OS(=O)(=O)c3ccccc3)ccc2c2c1CCCCC2	18.6%
CCNCCCCNCCCCNCCCCNCCCCNCC	127%
COc1ccc(C2=Nc3c(N)ncnc3NC(c3ccc4c(c3)OCO4)C2)cc1 (configuration not stated)	124%
CCOC(=O)NN1CC(O)=C(c2nc(-c3ccc(Br)cc3)cs2)C1=N	98.8%
CN(C)C(=O)c1cc2cnc(Nc3ccc(-c4csc5c(=S)cc(N6CCOCC6)oc45)cc3)nc2n1C1CCCC1	-30.6% (active)
OC(CNC1CCCCC1)Cn1c2ccc(I)cc2c2cc(I)ccc21 (configuration not stated)	93.7%
CCC(=O)Nc1ccccc1C#C/C=C\C#Cc1ccccc1C(F)(F)F	17.3%
COc1ccc(-c2cn[nH]c2-c2cc(OC)c(OC)c(OC)c2)cc1OCc1ccccc1	20.4%
CCC/C=C(\C)C(C)(C#N)C(=O)OCC (configuration not stated)	103%
CCN1C(=O)N(CC)C2C1NC(=S)N2/N=C/C=C/c1ccccc1OC (configuration not stated)	-20.8% (active)
CC/C(=C(/c1ccc(Cl)cc1)c1ccc(OCCN(C)C)cc1)c1ccc(Cl)cc1	64.9%
COc1cccc(NC(=O)NCCNc2nccc(-c3c(-c4ccc(F)cc4)nc4sccn34)n2)c1	92.7%
C=C1C(=O)O[C@H]2[C@H](O)[C@@H](C)CCC/C(C)=C/CC[C@@]3(C)O[C@@H]3C[C@@H]12	92.5%
CCOC(=O)C1=C(C(=O)c2ccccc2)C(c2cccc([N+](=O)[O-])c2)C(C(=O)c2ccccc2)=C(C(=O)OCC)N1	66.8%
C=CC(=O)N[C@@H](Cc1ccc(-c2cc(Cl)cc(Cl)c2)cc1)[C@@H](O)[C@H](O)C(=O)O	95.9%
Nc1ccc(N)c2c1C(=O)c1cccc([N+](=O)[O-])c1C2=O	17.8%

From PubChem BioAssay (NCI)
